Results as given in PubChem BioAssay (NCI).
Compounds without any hit were thinned out: in the full panel of roughly 83,000, 20% have a hit.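 Step 1: grow cells in 96-well plates. Step 2: add test compound at a single concentration. Step 3: incubate 48 h. Step 4: record percent growth.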 Calls of active or inactive are those of the source. The calls were made as follows: active = growth percent below 10; inactive = the rest.

Assays:
Experiment in all cases: NCI-60 one-dose screen, 48 h (100 = growth as untreated, 0 = no growth, -100 = all killed)
NCI-H23 lung = details: 10 µM unless noted
NCI-H322M lung = details: 10 µM unless noted
HOP-62 NSCLC = details: 10 µM unless noted
NCI-H460 lung = details: 10 µM unless noted
NCI-H522 lung = details: 10 µM
A549/ATCC NSCLC = details: 10 µM unless noted
786-0 renal = details: 10 µM unless noted
COLO 205 colon = details: 10 µM unless noted

Measured: growth

CCN(CC)c1ccc2c(c1)OS(=O)(=O)N=C2
inactive: NCI-H23 lung 95.6% | NCI-H322M lung 107% | HOP-62 NSCLC 99.9% | NCI-H460 lung 109% | NCI-H522 lung 97.6% | A549/ATCC NSCLC 106% | 786-0 renal 93%

CCOC(=O)c1c(Cl)c2c(n1Cc1ccc(OC)cc1)-c1oncc1CCC2
inactive: NCI-H23 lung 86.5% | NCI-H322M lung 95.2% | HOP-62 NSCLC 98.4% | NCI-H460 lung 95.1% | NCI-H522 lung 95.4% | A549/ATCC NSCLC 86.1% | 786-0 renal 90.4% | COLO 205 colon 93.2%

Brc1ccccc1Nc1ccc2nnc(-c3ccncc3)n2n1
inactive: NCI-H23 lung 92.3% | NCI-H322M lung 95.6% | HOP-62 NSCLC 95.1% | NCI-H460 lung 104% | A549/ATCC NSCLC 101% | 786-0 renal 101% | COLO 205 colon 103%
active: NCI-H522 lung -71.2%

Clc1ccccc1Nc1ccc2nnc(-c3ccncc3)n2n1
active: NCI-H522 lung -55.8%
inactive: NCI-H23 lung 101% | NCI-H322M lung 102% | HOP-62 NSCLC 112% | NCI-H460 lung 109% | A549/ATCC NSCLC 89.9% | 786-0 renal 75.7% | COLO 205 colon 106%

O=C1CN2CCC1C/C2=C\c1ccnc2c(Cl)cccc12 (configuration not stated)
inactive: NCI-H23 lung 92.2% | NCI-H322M lung 102% | HOP-62 NSCLC 82% | NCI-H460 lung 116% | NCI-H522 lung 88.9% | A549/ATCC NSCLC 107% | 786-0 renal 103% | COLO 205 colon 98%

Nc1nc2c(s1)CCc1c-2c(Br)n(Cc2ccccc2)c1Br
inactive: NCI-H23 lung 91.8% | NCI-H322M lung 99.8% | HOP-62 NSCLC 64.9% | NCI-H460 lung 98.2% | A549/ATCC NSCLC 93.7% | 786-0 renal 102% | COLO 205 colon 85.6%
active: NCI-H522 lung -74.9%

O=C1OCC2=C1C(c1ccc3c(c1)OCO3)CC(=O)N2c1cccc(Cl)c1 (configuration not stated)
inactive: NCI-H23 lung 90.2% | NCI-H322M lung 94.1% | HOP-62 NSCLC 103% | NCI-H460 lung 108% | NCI-H522 lung 92.9% | A549/ATCC NSCLC 94.6% | 786-0 renal 110% | COLO 205 colon 105%

Cc1ccc(C2SCC(=O)N2NC(=O)c2[nH]c3ccc(F)cc3c2-c2ccccc2)cc1 (configuration not stated)
inactive: NCI-H23 lung 86.6% | NCI-H322M lung 111% | HOP-62 NSCLC 109% | NCI-H460 lung 92.2% | NCI-H522 lung 67.8% | A549/ATCC NSCLC 74.1% | 786-0 renal 105% | COLO 205 colon 104%

Cc1nc2nc(C(F)(F)F)[nH]c2nc1C
inactive: NCI-H23 lung 107% | NCI-H322M lung 110% | HOP-62 NSCLC 93.2% | NCI-H460 lung 111% | NCI-H522 lung 90.1% | A549/ATCC NSCLC 99.7% | 786-0 renal 93.5% | COLO 205 colon 108%

O=S(=O)(/N=C1C=C/C(=N\S(=O)(=O)c2ccccc2)c2ccccc2\1)c1ccccc1
inactive: NCI-H23 lung 83.1% | NCI-H322M lung 107% | HOP-62 NSCLC 90.2% | NCI-H460 lung 112% | NCI-H522 lung 85.9% | A549/ATCC NSCLC 101% | 786-0 renal 115% | COLO 205 colon 111%

O=C1/C(=C/c2ccc(Oc3ccccc3)cc2)N=C(c2ccccc2)N1CCc1cccs1
inactive: NCI-H23 lung 87.1% | NCI-H322M lung 93.6% | HOP-62 NSCLC 104% | NCI-H460 lung 70.1% | NCI-H522 lung 46.8% | A549/ATCC NSCLC 91.3% | 786-0 renal 84.5% | COLO 205 colon 107%

COc1ccc(C2SC(C)C(=O)N2CCc2cccs2)cc1OC (configuration not stated)
inactive: NCI-H23 lung 76.4% | NCI-H322M lung 91.7% | HOP-62 NSCLC 94.5% | NCI-H460 lung 90.3% | NCI-H522 lung 66.2% | A549/ATCC NSCLC 80.6% | 786-0 renal 92% | COLO 205 colon 93.9%

CCOC(=O)c1c(-c2cc(OC)c(OC)c(OC)c2)csc1N
inactive: NCI-H23 lung 92.9% | NCI-H322M lung 99.4% | HOP-62 NSCLC 80% | NCI-H460 lung 104% | NCI-H522 lung 79.6% | A549/ATCC NSCLC 96.9% | 786-0 renal 112% | COLO 205 colon 90.7%

CCOC(=O)c1sc(NC(=O)CN2CCC(Cc3ccccc3)CC2)nc1C
inactive: NCI-H23 lung 96.2% | NCI-H322M lung 90.4% | HOP-62 NSCLC 102% | NCI-H460 lung 101% | NCI-H522 lung 92.9% | A549/ATCC NSCLC 104% | 786-0 renal 96.9% | COLO 205 colon 97.1%

COC(=O)[C@@H]1CCCN1C(=O)[C@@H]1CCCN1C(=O)[C@@H](Cc1c[nH]c2ccccc12)NC(=S)Nc1cc(C(F)(F)F)cc(C(F)(F)F)c1
inactive: NCI-H23 lung 74.2% | NCI-H322M lung 75.8% | HOP-62 NSCLC 83.3% | NCI-H460 lung 51.6% | NCI-H522 lung 73.2% | A549/ATCC NSCLC 56.4% | 786-0 renal 69.8% | COLO 205 colon 16.8%

O=C(Nc1ccccc1)Oc1cccc2cccnc12
inactive: NCI-H23 lung 87.1% | NCI-H322M lung 138% | HOP-62 NSCLC 99.6% | NCI-H460 lung 74.8% | A549/ATCC NSCLC 93.3% | 786-0 renal 99.9% | COLO 205 colon 72.1%
active: NCI-H522 lung -4.77%
